PrPC TRFRET – cell surface PrPC inhibition, primary TR-FRET screen | P04156 | TR-FRET read-out | inhibition, % at 13.8 µM | 370,000 compounds, 0.43% hits | AID 720596; in the data active = inhibition above about 24%; also: 0% = median of the test wells and 100% = reference compound wells
Yp Topo-I inh – inhibitors of Yersinia pestis topoisomerase I; Y. pestis Topo-I cleavage product accumulation, plate reader; activity, % at 10 µM; 360,000 compounds, 0.064% hits; in the data active = activity above about 50%, passing the limit was not always enough
PrP UTR inh – inhibition of PrP 5' UTR reporter expression; cell-based PrP 5' UTR mRNA reporter, plate reader; inhibition, % (test concentration not listed); 340,000 compounds, 0.35% hits; in the data active = inhibition above about 52%; also: 0 = median of the neutral control wells
PfHsp40 rescue – restores yeast growth despite PfHsp40 toxicity | growth rescue, % at 12.5 µM | AID 504582 | 340,000 compounds, 0.68% hits | S. cerevisiae expressing PfHsp40, growth rescue, ATP luminescence; in the data active = growth rescue above about 28%, passing the limit was not always enough;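 also: yeast W303a lacking pdr1 and pdr3 grown in galactose medium; growth measured after three days at 30 °C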
PriA SSB inh – K. pneumoniae PriA-SSBct interaction inhibition; AlphaScreen SSBct-PriA binding, biotinylated peptide; inhibition, % at 33 µM; 430,000 compounds, 0.6% hits; in the data active = inhibition mostly above about 37%, no sharp cut-off; inactive = mostly below about 20%;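 also: plate controls were negative control peptide for no effect and reference peptide for full effect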
BJeLR lethal – BJeLR cell viability loss; inhibition, % (test concentration not listed); BJeLR (HRASV12) viability, CellTiter-Glo ATP luminescence, 48 h; 300,000 compounds, 0.17% hits; in the data active = inhibition above about 50%
PrPC confirm – confirmation of inhibitors of cell surface human prion protein | shares compounds with PrPC TRFRET | cell surface PrPC level, TR-FRET | inhibition, % at 13.8 µM | 1,500 compounds, 65% hits; in the data active = inhibition above about 25%
LD9 tox – counter-screen for PrPc inhibitors: cytotoxicity in LD9 cells; inhibition, % at 13.8 µM; 1,500 compounds, 29% hits; shares compounds with PrPC TRFRET; luminescence viability; in the data active = inhibition above about 9.5%
* = called active by the depositor. Only some compounds are listed: those with a hit (about 1.7% of all), similar ones and a draw of the others.

`CC(=O)OC[C@]12CC[C@H]3[C@@](C)(CC[C@H]4C(C)(C)CCC[C@]34C)[C@@H]1CC(C1=CC(=O)OC1O)O2` (stereo not given in full) gave PrPC TRFRET 54*, Yp Topo-I inh 25, PrPC confirm 83* and LD9 tox 99*.
Screening CCS(=O)(=O)c1ncc(Cl)c(C(=O)Nc2ccc(S(=O)(=O)N(C)c3ccccc3)cc2)n1 returned PrPC TRFRET 89*, Yp Topo-I inh 15, PrP UTR inh -6, PfHsp40 rescue 3, PriA SSB inh 13, BJeLR lethal 35, PrPC confirm 102* and LD9 tox 97*.
CC(=NCc1cccnc1)c1c(O)n(-c2ccc(C)cc2)c(=O)[nH]c1=O was read as PrPC TRFRET 85*, Yp Topo-I inh -2, PrP UTR inh -18, PfHsp40 rescue 0, PriA SSB inh -8, BJeLR lethal 1, PrPC confirm 65* and LD9 tox -3.
`CCC(=O)N1CCN(c2ccc(-n3c(=O)ccc4cnc5ccc(-c6cnc7ccccc7c6)cc5c43)cc2C(F)(F)F)CC1` gave PrPC TRFRET 37*, PrPC confirm 39* and LD9 tox 33*.
Cc1cccc(NC(=O)[C@H](Cc2c[nH]c3ccccc23)NC(=O)[C@@H]2Cc3ccccc3CN2)c1 was read as PrPC TRFRET -5, Yp Topo-I inh -6, PrP UTR inh -11, PfHsp40 rescue 1, PriA SSB inh 22 and BJeLR lethal 40.
For CC(C)(C)n1c(O)c(C=Nc2ccc3c(c2)CCC3)c(=O)[nH]c1=O the results were PrPC TRFRET 29*, Yp Topo-I inh 2, PrP UTR inh -5, PfHsp40 rescue -1, PriA SSB inh -18, BJeLR lethal 10, PrPC confirm 3 and LD9 tox -4.
`Cc1ccc(C(=O)Nc2cc(S(=O)(=O)N3CCOCC3)ccc2N2CCCC2)cc1` gave PrPC TRFRET 46*, Yp Topo-I inh 14, PrP UTR inh -28, PfHsp40 rescue -1, PriA SSB inh -3, PrPC confirm 50* and LD9 tox -8.
CN(C)c1ccc(CCNC(=O)c2ccco2)cc1 was read as PriA SSB inh 3.
For Cc1ccc(NC(=O)NCCNc2cc(-n3cccc3)ncn2)c(Cl)c1 the results were PriA SSB inh -5.
Screening CC1CCCCC1Nc1nc2ccc(Cl)cc2n2cnnc12 (stereo not given) returned PrPC TRFRET 34*, Yp Topo-I inh 3, PrP UTR inh 1, PfHsp40 rescue 27*, PriA SSB inh 2, BJeLR lethal 11, PrPC confirm 18 and LD9 tox -1.
`O=C(Cc1ccccc1)Nc1cccc(NC(=O)c2cccs2)c1` gave PrPC TRFRET 32*, Yp Topo-I inh -8, PrP UTR inh -11, PfHsp40 rescue 19, PriA SSB inh 9, BJeLR lethal -13, PrPC confirm 17 and LD9 tox -5.
O=C(NC(Nc1nc2ccc([N+](=O)[O-])cc2s1)(C(F)(F)F)C(F)(F)F)c1cccnc1 was read as PrPC TRFRET 42*, Yp Topo-I inh -11, PrP UTR inh 5, PfHsp40 rescue -1, PriA SSB inh 3, BJeLR lethal 34, PrPC confirm 52* and LD9 tox 59*.
For COC(C)(CNC(=O)c1cccn(C)c1=O)c1ccccc1F (stereo not given) the results were PriA SSB inh -2.
For O=C(COc1ccccc1)NC(Cc1ccccc1)C(=O)O (stereo not given) the results were PriA SSB inh 14.
For Cc1cccc(O)c1C the results were PrPC TRFRET -1, Yp Topo-I inh -2, PrP UTR inh -13, PfHsp40 rescue 0 and PriA SSB inh -2.
For COc1cc(/C=C2\SC(=S)N(NS(=O)(=O)c3ccc(C)cc3)C2=O)cc(OC)c1OC the results were PrPC TRFRET 7, Yp Topo-I inh 8, PrP UTR inh -16, PfHsp40 rescue inconclusive, PriA SSB inh -2 and BJeLR lethal -12.
`Cn1nc(CNC(=O)COc2ccccc2F)cc1-c1ccco1` gave PriA SSB inh -3.
For CCOC(=O)c1csc(NC(=O)c2ccc(OCC)cc2)n1 the results were PrPC TRFRET 30*, Yp Topo-I inh -5, PrP UTR inh -7, PfHsp40 rescue 0, PriA SSB inh -8, BJeLR lethal 3, PrPC confirm 20 and LD9 tox -1.
For CCOC(=O)Cc1csc(NC(=O)CSc2ccc3nnc(-c4ccccn4)n3n2)n1 the results were PriA SSB inh -6.
`CC(=O)Oc1ccc(C(=O)Nc2cccc(C(=O)c3ccc(C)c(C)c3)c2)cc1` gave PrPC TRFRET 35*, Yp Topo-I inh -1, PrP UTR inh 0, PfHsp40 rescue 1, PriA SSB inh 2, BJeLR lethal -8, PrPC confirm 14 and LD9 tox 6.
COC(=O)Nc1nc(CC(=O)N2CCC(C(N)=O)CC2)cs1 was read as PriA SSB inh -7.
Screening Cc1cc2cc(CNC(=O)c3cccc(F)c3)ccc2n1C returned PriA SSB inh -6.
O=C(CSc1cccc2cccc(Cl)c12)OCC(=O)N1CCN(C(=O)c2ccco2)CC1 was read as PrPC TRFRET 43*, Yp Topo-I inh -9, PrP UTR inh -6, PfHsp40 rescue 0, PriA SSB inh -5, BJeLR lethal 7, PrPC confirm 44* and LD9 tox -1.
`CCC(=O)NC(c1ccc(C)cc1)c1cc(Cl)c2cccnc2c1O` (stereo not given) gave Yp Topo-I inh 16, PrP UTR inh 10, PfHsp40 rescue inconclusive and PriA SSB inh -8.
`N#CNC(=Nc1cccc(F)c1)SCc1ccccc1` gave PrPC TRFRET 31*, Yp Topo-I inh 2, PrP UTR inh -16, PfHsp40 rescue -1, PriA SSB inh 8, BJeLR lethal -4, PrPC confirm 14 and LD9 tox 4.
`COc1ccc(OC)c(C(=O)Nc2nc(-c3cc4cc(OC)ccc4o3)cs2)c1` gave PriA SSB inh 7.
For CC(C)NC(=S)n1cc(C(=O)c2cc(Cl)cc(Cl)c2O)cn1 the results were PrPC TRFRET 41*, Yp Topo-I inh -5, PrP UTR inh -11, PfHsp40 rescue -1, PriA SSB inh -5, BJeLR lethal 1, PrPC confirm 10 and LD9 tox -3.

Compound activity deposited in PubChem BioAssay by several laboratories.
